In all, about 340,000 compounds went through this assay and about 3,300 (0.97%) were called active. Many of the other results were omitted from the sample, so actives are more common in it than they were. Unmarked numbers belong to inactive results.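 Rule for the calls: active = inhibition above the mean over all tested compounds plus 3 SD (cut at about 30% in these data); inactive = the rest.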

This assay concerns the target Platelet-activating factor acetylhydrolase 2, cytoplasmic (Homo sapiens) (UniProt Q99487). The assay can be described thus: PAFAH2 enzyme inhibitors, primary screen, biochemical, fluorescence polarization, human (AID 492956).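 Note: inhibitors block probe labeling of enzyme so polarization drops; 0% = enzyme with DMSO and 100% = wells lacking PAFAH2 protein.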 The following applies: recombinant PAFAH2, FP-rhodamine activity probe, at 3.39 µM, hits give high values. (Fluorescence polarisation rises when a labelled molecule tumbles more slowly, as on binding a larger partner.)
As to `O=C(OCC(=O)N1CCN(c2ccccc2)CC1)c1ccc([N+](=O)[O-])s1`, the inhibition was 35.3% (active).
On to `COc1cc(CCC(=O)OCC(=O)Nc2cccc(S(N)(=O)=O)c2)cc(OC)c1OC`, for which the inhibition was 8.16%.
To `CS(=O)(=O)c1ccc(C(=O)OCC(=O)NNC(=O)COc2ccc(Cl)cc2)cc1` belongs 1.43%; to `Cc1ccc(C)c(S(=O)(=O)Nc2cc(C)on2)c1`, 0.2%.
Regarding `Cc1cccc(C(=O)OCC(=O)Nc2ccc(F)cc2)c1`, the inhibition was 84% (active).
For `CCN(C(=O)COC(=O)c1cc(NS(=O)(=O)c2ccc(Cl)c([N+](=O)[O-])c2)ccc1O)C1CCCCC1` the value was 14.6%; for `CCOC(=O)c1cccc(NC(=O)CCn2nnc3ccccc32)c1`, -12.2%; for `O=S(=O)(c1ccc(NC(=S)NN=C(C2CC2)C2CC2)cc1)N1CCOCC1`, 8.93%.
For `CC(OC(=O)CNC(=O)c1ccco1)C(=O)Nc1ccc(Cl)cn1` (centres undefined) the value was -0.78%.
Take `O=C1COc2ccc(C(=O)COC(=O)CCOc3ccccc3)cc2N1`: the inhibition was 0.36%.
`O=C(OC1CCOC1=O)c1cccc(S(=O)(=O)Nc2ccc(F)cc2)c1` (centres undefined): the inhibition was 9.72%.
Consider `COc1ccc([N+](=O)[O-])cc1NC(=O)COC(=O)/C=C/c1ccco1`, for which the inhibition is 14.1%.
For `C=C1c2c(Cl)ccc(O)c2C(O)=C2C(=O)[C@]3(O)C(O)=C(C(N)=O)C(=O)[C@@H](N(C)C)[C@@H]3[C@@H](O)C12` (some centres undefined) the value was 42% (active); for `C=CCn1cnc2scc(-c3ccccc3)c2c1=O`, -1.85%.
`NC(=O)Nc1ccc(C(=O)OCC(=O)NC2CCCc3ccccc32)cc1` (centres undefined): the inhibition is 71.5% (active).
For `CCN(CC)CCn1c2ccc(Cl)cc2c2nc(C)sc21`, the inhibition is -2.76%.
Take `CCCCNC(=O)OC(C)CNC(=O)OC` (centres undefined): the inhibition was -6.1%.
To `CCC1C(C#N)=C(SC)NC2=C1C(=O)CC(C)(C)C2` (centres undefined) belongs -6.12%.
Regarding `COC(=O)c1sc(-c2ccc(C(C)(C)C)cc2)cc1NC(=O)/C=C/C(=O)O`, the inhibition is -3.2%.
To `CC1=NN(c2ccc(Cl)c(C(=O)O)c2)C(=O)/C1=C/c1ccc(-c2ccccc2[N+](=O)[O-])o1` belongs 36.5% (active); to `CSc1nc(-c2ccco2)nn1C(=O)c1ccccc1Cl`, 0.54%.
Take `COc1ccc(NC(=O)ON=C2c3ccccc3-c3ccccc32)cc1`: the inhibition was -4.24%.
For `CC(C)c1nnc(NC(=O)COC(=O)/C=C/c2ccc([N+](=O)[O-])cc2)s1` the value was -1.12%; for `Nc1nc(Br)c2ccccc2c1-c1ccc(F)cc1`, 0.32%; for `N#CCC(=O)Nc1ccc(C(=O)OCC(=O)Nc2sc3c(c2C#N)CCCC3)cc1`, -11.9%.
To `O=C(COC(=O)c1ccccc1)Nc1cccc(S(=O)(=O)N2CCOCC2)c1` belongs 37.7% (active); to `O=C(COC(=O)c1ccc(Br)o1)NC12CC3CC(CC(C3)C1)C2`, 26.2%; to `CCc1cccc(C)c1NC(=O)COC(=O)CC1CCCC1`, 68.3% (active).
`CCC(=O)N(Cc1ccccc1)c1ccccn1`: the inhibition was -1.23%.
For `COc1ccc(S(=O)(=O)N2CCC(C(=O)N3CCCC3)CC2)cc1C` the value was -0.54%; for `Cc1noc(C)c1C(=O)N(CC(=O)NC1CCCC1)Cc1ccccc1F`, 3.06%; for `CC(=O)Nc1ccc(S(=O)(=O)NCC2CCC(C(=O)NCCc3ccccc3)CC2)cc1` (centres undefined), 6.72%.
To `O=C1C2C3C=CC(C3)C2C(=O)N1c1ncc([N+](=O)[O-])s1` (centres undefined) belongs 3.52%; to `CCn1ncc(Br)c1C(=O)Nc1cc(C)ccc1F`, 4.13%.
For `O=C(Nc1ccc(F)cc1)c1cccnc1N1CCOCC1` the value was -2.86%; for `Cc1ccc(-c2nc3c(cnn3-c3ccccc3)c(=O)o2)cc1`, 59.4% (active); for `CC(C)CNC(=O)COC(=O)c1ccccc1OCC(=O)Nc1ccc(Br)cc1`, -2.18%.
As to `CN1C(=O)/C(=C/C=C2\SCCN2C)OC1=S`, the inhibition was -4.81%.
Regarding `C/C=N/NC(=O)CCCC(=O)N/N=C/C`, the inhibition was -3.09%.
Regarding `O=C(COC(=O)c1cccnc1Cl)NC12CC3CC(CC(C3)C1)C2`, the inhibition was 86.5% (active).
Turning to `COc1ccc(C(C[N+](=O)[O-])n2nc(C)cc2C)cc1` (centres undefined), the inhibition is 1.81%.
With `CC(C)N(Cc1ccccc1)C(=O)COC(=O)c1ccccc1SCC(=O)N1CCCC1`, the inhibition was -10.1%.
For `S=c1nc2ccccc2c2nc(-c3cccnc3)[nH]n12` the value was 6.52%; for `N=C1C(c2nc3ccccc3s2)=C(O)CN1NC(=O)c1ccc([N+](=O)[O-])cc1`, 8.9%; for `O=C(CO/N=C/c1ccccc1OC(F)F)NC1CCCC1`, 4.52%.
For `CN(C)S(=O)(=O)c1cccc(NC(=O)COc2ccc3ccccc3c2)c1` the value was -8.6%.
As for `CCOc1ccc2c(c1)cc(CN(C(=O)CC)C1CCCCC1)c1nnnn12`, the inhibition is 9.13%.
To `CC(=O)c1c(C)[nH]c(C(=O)OCC(=O)Nc2c(C)cccc2C)c1C` belongs 4.64%.
For `Cc1cccc(C)c1NC(=O)CN1C(=O)C(C)Oc2ccccc21` (centres undefined) the value was 4.2%.
For `Cc1ccc(S(=O)(=O)N(C)C)cc1NC(=O)COC(=O)/C=C/c1cccs1` the value was 59.3% (active); for `Cc1ccc(S(=O)(=O)N(C)C)cc1NC(=O)/C=C/c1cccs1`, 5.59%; for `Cc1cc(=O)oc2c3c(cc(OCC(=O)NCc4ccccn4)c12)OC(C)(C)CC3`, 14.1%.
With `COc1ccc(SCc2noc(C(=O)NCC3CCCO3)c2C(=O)O)cc1` (centres undefined), the inhibition is 0.7%.
Take `O=C(COC(=O)c1ccc[nH]c1=O)Nc1ccc2c(c1)OC(F)(F)O2`: the inhibition is -3.01%.
For `O=S(=O)(O)c1cc2onnc2c2ccccc12` the value was 18.2%; for `O=C(OCC(=O)N1CCCCCC1)c1ccc(Br)c(S(=O)(=O)N2CCOCC2)c1`, 8.68%; for `CC1CC1C(=O)OCC(=O)Nc1cccc(F)c1` (centres undefined), 78.9% (active).
To `Cc1ccc(S(=O)(=O)N2CCN(CC(=O)N/N=C/c3cc([N+](=O)[O-])ccc3Cl)CC2)cc1` belongs -3.59%.
To `COc1ccccc1-n1ccnc(SCC(=O)NC2CCCCC2)c1=O` belongs -2.23%.
`Cc1ccc(OCC(=O)Nc2ccccc2Sc2ccc(Cl)cc2)c([N+](=O)[O-])n1`: the inhibition is 0.47%.
To `O=c1ccc2cc(S(=O)(=O)Nc3ccccc3F)ccc2o1` belongs 0.74%.
On to `CCCCCN(C(=O)CCC(=O)OCCOc1ccc(OC)cc1)c1c(N)n(CCCC)c(=O)[nH]c1=O`, for which the inhibition is 0.6%.
For `COc1cccc(/C=C/C(=O)OCC(=O)N2CCN(c3ccccc3)CC2)c1` the value was 1.44%; for `O=C1CSC(=S)N1/N=C/c1ccc(O)c([N+](=O)[O-])c1`, 38.1% (active).
For `CCC(C)NC(=O)C1CCCN(C(=O)NC2CCCCC2)C1` (centres undefined) the value was 10.5%; for `COc1ccccc1/C=C/C(=O)NC1CC2CCC1C2` (centres undefined), -0.78%.
For the compound `CSc1ccc(S(=O)(=O)N2CCC(C(=O)NCc3ccncc3)CC2)cc1`, the inhibition was 0.67%.
Consider `CCOCc1nnc(NC(=O)CCC2CCCCC2)s1`, for which the inhibition is 3.07%.
For `Cc1ccc(F)cc1S(=O)(=O)Nc1cccc(C(=O)N2CCCC(C(N)=O)C2)c1` (centres undefined) the value was 45.3% (active); for `N#Cc1ccc(N2Cc3ccccc3/C2=N/C(=O)Nc2ccc(Cl)cc2)cc1`, -0.92%.
To `COc1ccccc1NC(=O)N(O)C1(C#N)CCCCC1` belongs 17.2%; to `CCOc1ccccc1NC(=O)CCc1nnc2ccc(NCc3ccco3)nn12`, 3.78%; to `COc1ccc(C(CC(=O)N2CCN(c3ccccc3)CC2)c2c(O)cc(OC)cc2OC)cc1` (centres undefined), 1.97%.
To `CCCN(CCC)C(=O)C1c2ccccc2Oc2ccccc21` belongs 32.9% (active).
With `CC(=O)Nc1ccc(NS(=O)(=O)c2cc(C)sc2C)cc1`, the inhibition is 5.36%.
To `CC(=O)Nc1ccccc1OC(=O)N1CCOCC1` belongs 7.14%; to `CCC(C)C(NC(=O)C1CCC(=O)N1C(=O)OCc1ccccc1)C(=O)NC(C(=O)N1CCCC1C(N)=O)C(C)CC` (centres undefined), 45% (active); to `COc1ccccc1CNC(=O)COC(=O)CNS(=O)(=O)c1ccc(NC(C)=O)cc1`, -2.61%.
For `COc1cc(C2C(C(=O)c3sc(C)nc3C)=C(O)C(=O)N2CCN(C)C)cc(OC)c1OC` (centres undefined) the value was 2.01%.
For `CCOC(=O)C(=CNNc1ccsc1C(=O)OC)C(=O)OCC` the value was -1.37%; for `CC(=O)Oc1ccc(-c2nc3c(C)cccc3c(=O)o2)cc1`, 40.7% (active); for `CCN(C(=O)CSc1nnnn1-c1ccc(OC)cc1)C1CCS(=O)(=O)C1` (centres undefined), 4.1%.
As for `Cc1ccc(-n2ncc3c(=O)n(-c4ccc(C)c(C)c4)c(-c4ccco4)nc32)cc1`, the inhibition was -1.39%.
With `O=[N+]([O-])c1ccc(Oc2ccc(F)cc2Br)c2ccncc12`, the inhibition was -2.87%.
To `COc1ccc(C(=O)COC(=O)c2ccc([N+](=O)[O-])s2)cc1OC` belongs 18.3%; to `O=C(COC(=O)c1cccs1)Nc1ccccc1Cl`, 73.2% (active); to `COc1ccc(C(=O)C2CCCN(C(=O)c3cc4nc(C)cc(C)n4n3)C2)cc1F` (centres undefined), -3.28%.
For `O=C(Nc1ccc(S(=O)(=O)N2CCCCC2)cc1)C1CC(=O)N(c2ccc(F)cc2)C1` (centres undefined) the value was -0.7%.
To `Cn1c(NC(=O)c2ccco2)c(-c2ccccc2Cl)c(=O)c2ccccc21` belongs -1.9%.

As usually defined, the inhibition is the drop in the measured response relative to a control, in per cent.

The values are drawn from PubChem BioAssay AID492956 (The Scripps Research Institute Molecular Screening Center, 2010).
